Laboratory results taken from ChEMBL document CHEMBL4513216, “Probing the Open Global Health Chemical Diversity Library for Multistage-Active Starting Points for Next-Generation Antimalarials” (ACS Infect Dis, 2020).
Out of some 69,000 compounds screened, about 8,600 (12%) showed an effect of 50% or more. The entries come from a sample that favours strong results as a whole.

Tested on: Plasmodium berghei
Assay: Screen against P. berghei liver stage (PbLuc), transformed with Luciferase, at 10uM
Format: functional, HepG2
Details: tested at 10 uM

Row | SMILES | INHIBITION
1 | c1ccc(-c2nnc3n2CCN(c2nc(C4CC4)ns2)C3)cc1 | -57.3%
2 | CC(=O)NCCn1ccnc1-c1cccc(C(C)N(C)C)c1 (stereo not drawn) | 30.3%
3 | Cc1ccccc1C(=O)N1C[C@@H]2OCCN(c3ncccn3)[C@@H]2C1 | -2.35%
4 | COc1cccc(OCCNCc2ccccc2)c1 | 51.5%
5 | COc1ccccc1N1CCCC(NC(=O)Nc2cccnc2)C1 (stereo not drawn) | 10.7%
6 | O[C@@H]1CN(Cc2cnccn2)C[C@H]1Oc1ccccc1 | -10.5%
7 | COCCc1noc(CN2CCOC(Cn3nc(C)cc3C)C2)n1 (stereo not drawn) | 14.4%
8 | CN(CC(=O)Nc1nc2c(s1)CCCCCC2)C(=O)c1ccco1 | 74.4%
9 | CC1CN(Cc2nccn2C)CCN1c1ccc2nncn2n1 (stereo not drawn) | 57.4%
10 | CN(C)Cc1nc2c(o1)CN(C(=O)NCc1cccc(F)c1)C2 | 13.7%
11 | COCCC1(C(=O)O)CCCN(Cc2ccccc2OCCO)C1 (stereo not drawn) | 3.48%
12 | COC(=O)c1ccc(S(=O)(=O)NCC(O)c2sccc2C)cc1 (stereo not drawn) | -11.8%
13 | CCS(=O)(=O)N1CCN(C(=O)c2cnc3[nH]nc(C)c3c2)CC1 | -35.2%
14 | CC(C)CN1C(=O)CO[C@@H]2CN(C(=O)C3CCOCC3)C[C@H]21 | 11.3%
15 | COc1ccccc1CC(=O)N1CCC(NCc2ccncc2)CC1 | 22.275%
16 | CCN(C)S(=O)(=O)N1C[C@H]2CC[C@@H](C1)N(Cc1cscn1)C2=O | -23.7%
17 | OC1(CNc2ccccc2)CCNCC1 | 20.9%
18 | CCc1noc(C)c1C(=O)NCC(c1ccc(C)cc1)N(C)C (stereo not drawn) | -25.4%
19 | O=C(c1cc(=O)n(-c2ccccc2)[nH]1)N1CCOCC(O)C1 (stereo not drawn) | 0.546%
20 | CN1CCCN(C(=O)NCCOc2ccc3c(c2)OCO3)CC1 | 33.3%
21 | O=C1NCCN1C1CCN(CCOc2ccccc2F)CC1 | 63.85%
22 | CCn1c(CN(C)Cc2csc(C)n2)nc2cc(F)ccc21 | 45.2%
23 | CC(C)C(=O)N1CC[C@@H]2[C@H](CC1)N(Cc1cccnc1)CCS2(=O)=O | -20.1%
24 | Cc1ccccc1-n1cnc(Cl)c1C(=O)O | 24.4%
25 | Cc1nc(CN2CCCC(NCc3cnn(C)c3)C2)no1 (stereo not drawn) | -10.6%
26 | COc1ccccc1OCC(=O)NS(=O)(=O)c1cc(F)ccc1F | 5.14%
27 | COCCNC(=O)[C@H]1C[C@@H]2CCN(CCc3ccccc3)C[C@H]2O1 | 59%

Row | SMILES | INHIBITION
28 | COc1ccc(C)cc1C(C)NC(=O)Cn1ccc(=O)n(C)c1=O (stereo not drawn) | -25.9%
29 | Cn1c(=O)[nH]c(=O)n2c(CC(=O)Nc3c(Cl)cccc3Cl)cnc12 | 9.32%
30 | Cc1cc(C(=O)N2CCOC(c3ccc(Cl)c(Cl)c3)C2)[nH]n1 (stereo not drawn) | 81%
31 | Cc1ccsc1[C@@H]1CCN(C(=O)c2ccc(-c3cc[nH]n3)cc2)C[C@H]1O | 16.1%
32 | Cn1ncc2c(NCC3CCCN3c3cccnn3)ncnc21 (stereo not drawn) | 21.5%
33 | Cc1cc(C)cc(CNC(c2ccccc2)c2nccn2C)c1 (stereo not drawn) | 41.15%
34 | O=S1(=O)CCC(CNc2cc(-c3ccccc3)nc3ccnn23)C1 (stereo not drawn) | 93.6%
35 | CC(CCCC(C)(C)O)Nc1ccc(-c2nccn2C)nn1 (stereo not drawn) | 60.4%
36 | CS(=O)(=O)NCCN1CCCC1c1noc(C2CC2)n1 (stereo not drawn) | 0.914%
37 | N#Cc1ccccc1CN1CCCC(c2nccn2CC2CC2)C1 (stereo not drawn) | 33.4%
38 | Cc1cc(C(=O)NCc2ccnc(OCC(F)(F)F)c2)on1 | -20.893%
39 | CCc1nc(N2CCCC(O)(CO)CC2)ncc1C (stereo not drawn) | -119%
40 | Cc1cccc(N2CC[C@@H]3[C@@H](CO[C@H]3CNC(=O)c3ccco3)C2)n1 | -44.2%
41 | COc1ccc2c(c1)nc1n2[C@@H](CNCc2ncccc2C)COC1 | 51%
42 | COCCN1CCCC(CN(C)c2nc3c(s2)c(C)nn3C)C1 (stereo not drawn) | 3.96%
43 | CCN(CC1CCOC1)C(=O)NCc1nnc2n1CCCCC2 (stereo not drawn) | 34.4%
44 | Cn1ccnc1C(=O)N[C@@H]1CN(Cc2cccs2)[C@@H]2CCCO[C@@H]21 | 22.2%
45 | COC1CCCOC12CCN(C(=O)c1ccc3[nH]nnc3c1)CC2 (stereo not drawn) | -29.9%
46 | COc1cc(NC(=O)CCn2nc(-c3cccs3)oc2=O)cc(OC)c1 | -7.81%
47 | CC(C)(C)n1nnnc1CN(Cc1ccccc1)Cc1ccccc1Cl | 91.6%
48 | Cc1nccn1CCCn1cncc1-c1ccc2c(c1)CC(C)N2C (stereo not drawn) | 62.4%
49 | COCC1N(C(=O)c2ccc3c(c2)OCCCO3)C2CCC1(O)CC2 (stereo not drawn) | -35.3%
50 | CNC(=O)CN1CCOCC2(CN(CCC(F)(F)F)CCO2)C1 (stereo not drawn) | 43.9%
51 | CN1CCN(C(=O)c2cccn2C)Cc2cccnc21 | 16.4%
52 | O=C(Cc1ccccc1F)N1CCN(C(=O)c2ccoc2)CC1 | 16.6%
53 | CN(Cc1cc(Br)cn1C)C(=O)Cc1cccnc1 | -91.4%
